Data published in ChEMBL document CHEMBL3988442, “University of Dundee, Small-Polar-MMV Screening Library” (2021).
For part of these data: Results with a measured potency or affinity are listed apart.

What was measured:
Design in all cases: scale not given: direction of the effect not stated beside the values
[1] = molecular target: Protein translocase subunit SecA (Escherichia coli (strain K12)) (UniProt P10408); assay: Assay to Identify E. coli SecA ATPase Inhibitors; format: functional; conditions: 30 µM
Sequence of Protein translocase subunit SecA (Escherichia coli (strain K12)) (P10408 whole entry): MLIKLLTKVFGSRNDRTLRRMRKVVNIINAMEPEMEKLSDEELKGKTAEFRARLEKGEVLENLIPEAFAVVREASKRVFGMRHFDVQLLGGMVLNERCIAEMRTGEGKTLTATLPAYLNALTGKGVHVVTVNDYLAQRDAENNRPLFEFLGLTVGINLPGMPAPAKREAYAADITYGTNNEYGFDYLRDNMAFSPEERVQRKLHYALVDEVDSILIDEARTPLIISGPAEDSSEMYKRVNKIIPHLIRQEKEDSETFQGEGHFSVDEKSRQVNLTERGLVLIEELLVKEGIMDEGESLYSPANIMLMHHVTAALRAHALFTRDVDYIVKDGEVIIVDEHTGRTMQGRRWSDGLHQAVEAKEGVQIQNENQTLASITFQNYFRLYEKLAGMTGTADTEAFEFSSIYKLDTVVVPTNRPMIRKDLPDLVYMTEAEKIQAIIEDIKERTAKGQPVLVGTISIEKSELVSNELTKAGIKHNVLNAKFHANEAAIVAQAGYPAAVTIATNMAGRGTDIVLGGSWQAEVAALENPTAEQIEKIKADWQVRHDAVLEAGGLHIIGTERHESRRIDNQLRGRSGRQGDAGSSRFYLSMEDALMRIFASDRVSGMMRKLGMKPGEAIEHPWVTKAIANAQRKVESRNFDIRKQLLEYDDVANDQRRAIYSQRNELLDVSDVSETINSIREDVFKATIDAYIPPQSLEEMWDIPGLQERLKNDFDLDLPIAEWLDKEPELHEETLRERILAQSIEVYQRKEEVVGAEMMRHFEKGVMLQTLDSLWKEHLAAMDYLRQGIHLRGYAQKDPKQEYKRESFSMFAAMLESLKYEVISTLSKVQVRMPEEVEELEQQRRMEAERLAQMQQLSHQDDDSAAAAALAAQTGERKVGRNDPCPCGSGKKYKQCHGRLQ

[2] = molecular target: T1, Ubiquitin-activating enzyme e1, putative (Leishmania donovani (strain BPK282A1)) (UniProt E9BSI1); assay: Leishmania donovani Ubiquitin Activating Enzyme (LdE1); format: functional; conditions: 30 µM
T1 sequence (whole entry): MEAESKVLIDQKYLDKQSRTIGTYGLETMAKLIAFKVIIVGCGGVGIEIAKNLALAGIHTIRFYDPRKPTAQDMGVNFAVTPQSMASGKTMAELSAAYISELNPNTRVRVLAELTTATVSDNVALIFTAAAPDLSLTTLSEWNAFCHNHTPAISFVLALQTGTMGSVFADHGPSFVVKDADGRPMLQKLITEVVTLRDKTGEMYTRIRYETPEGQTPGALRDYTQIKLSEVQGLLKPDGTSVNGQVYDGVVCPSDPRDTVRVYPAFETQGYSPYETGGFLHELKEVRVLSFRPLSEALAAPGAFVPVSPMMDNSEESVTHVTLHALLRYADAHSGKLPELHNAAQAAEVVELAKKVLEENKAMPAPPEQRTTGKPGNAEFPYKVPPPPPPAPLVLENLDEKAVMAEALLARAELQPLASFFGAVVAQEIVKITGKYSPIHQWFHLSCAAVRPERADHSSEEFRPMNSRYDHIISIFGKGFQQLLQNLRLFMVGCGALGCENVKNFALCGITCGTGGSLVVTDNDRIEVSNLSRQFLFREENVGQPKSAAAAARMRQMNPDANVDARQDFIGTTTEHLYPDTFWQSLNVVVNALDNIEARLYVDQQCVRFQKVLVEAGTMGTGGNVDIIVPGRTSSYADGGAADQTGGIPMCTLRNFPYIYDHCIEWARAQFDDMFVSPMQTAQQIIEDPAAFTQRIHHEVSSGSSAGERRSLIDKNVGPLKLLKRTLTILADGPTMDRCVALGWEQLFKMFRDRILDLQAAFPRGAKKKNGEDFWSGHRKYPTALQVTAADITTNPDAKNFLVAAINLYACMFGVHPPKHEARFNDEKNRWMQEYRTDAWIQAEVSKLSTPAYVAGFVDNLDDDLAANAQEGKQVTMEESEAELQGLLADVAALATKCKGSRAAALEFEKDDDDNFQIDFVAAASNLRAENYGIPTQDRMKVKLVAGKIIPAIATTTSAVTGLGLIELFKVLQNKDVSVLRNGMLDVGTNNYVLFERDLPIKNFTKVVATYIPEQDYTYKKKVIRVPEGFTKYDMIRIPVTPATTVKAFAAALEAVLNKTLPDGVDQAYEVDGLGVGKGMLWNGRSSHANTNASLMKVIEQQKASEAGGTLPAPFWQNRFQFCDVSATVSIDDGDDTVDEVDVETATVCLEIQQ

[3] = molecular target: AMP-activated protein kinase, AMPK (Homo sapiens) (UniProt P54646+O43741+P54619+Q9UGJ0+Q9Y478+Q13131+Q9UGI9); assay: AMP-dependent Kinase enzyme assay. An in vitro enzyme assay that detects ADP turnover that is directly proportional to AMPK activity. This uses naive AMPK that is activated during the assay with MK-8722; format: functional; conditions: 30 µM
[4] = molecular target: Sialic acid-binding Ig-like lectin 9 (Homo sapiens) (UniProt Q9Y336); assay: Hs-Siglec9 ALPHAscreen SOP 20170721; conditions: 10 µM
Sequence of Sialic acid-binding Ig-like lectin 9 (Homo sapiens) (Q9Y336 whole entry): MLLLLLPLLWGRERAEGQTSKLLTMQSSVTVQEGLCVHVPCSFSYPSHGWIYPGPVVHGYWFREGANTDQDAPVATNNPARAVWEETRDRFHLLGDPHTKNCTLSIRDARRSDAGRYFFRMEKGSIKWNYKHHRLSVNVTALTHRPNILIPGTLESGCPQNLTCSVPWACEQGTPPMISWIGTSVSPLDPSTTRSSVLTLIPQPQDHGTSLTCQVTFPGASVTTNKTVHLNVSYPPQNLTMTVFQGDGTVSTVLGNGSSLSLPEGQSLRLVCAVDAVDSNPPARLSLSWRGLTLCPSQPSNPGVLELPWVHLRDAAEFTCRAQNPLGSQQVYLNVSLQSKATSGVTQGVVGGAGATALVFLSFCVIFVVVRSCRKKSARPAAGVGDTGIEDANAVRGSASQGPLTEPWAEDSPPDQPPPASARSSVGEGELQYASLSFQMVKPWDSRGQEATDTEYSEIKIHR

Trypanosoma cruzi = assay: Trypanosoma cruzi phosphomannomutase and mannose-1-phosphate guanylyltransferase assay; format: functional; conditions: 10 µM
[5] = molecular target: T2, Arginase-2, mitochondrial (Homo sapiens) (UniProt P78540); assay: in vitro enzyme assay to detect the production of urea directly proportional to the activity of Arginase II; format: functional; conditions: 33.3 µM; also: in the data most compounds retested in dose-response had high values
T2 sequence (whole entry): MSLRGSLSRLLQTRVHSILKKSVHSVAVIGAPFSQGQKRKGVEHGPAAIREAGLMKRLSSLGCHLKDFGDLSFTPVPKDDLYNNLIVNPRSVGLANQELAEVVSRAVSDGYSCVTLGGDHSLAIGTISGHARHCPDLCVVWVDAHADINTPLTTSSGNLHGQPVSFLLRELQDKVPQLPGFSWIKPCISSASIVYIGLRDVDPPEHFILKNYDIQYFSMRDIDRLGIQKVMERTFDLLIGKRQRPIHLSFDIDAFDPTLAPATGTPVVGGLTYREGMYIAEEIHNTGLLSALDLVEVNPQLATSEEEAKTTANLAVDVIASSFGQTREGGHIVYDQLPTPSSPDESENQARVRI

[6] = molecular target: T3, Proteasome subunit beta (Trypanosoma cruzi) (UniProt O96673); assay: Trypanosoma cruzi proteasome chymotrypsin-like activity (TcProtChymo) assay.; also: in the data most compounds retested in dose-response had high values; format: functional; conditions: 9.37 µM
T3 sequence (whole entry): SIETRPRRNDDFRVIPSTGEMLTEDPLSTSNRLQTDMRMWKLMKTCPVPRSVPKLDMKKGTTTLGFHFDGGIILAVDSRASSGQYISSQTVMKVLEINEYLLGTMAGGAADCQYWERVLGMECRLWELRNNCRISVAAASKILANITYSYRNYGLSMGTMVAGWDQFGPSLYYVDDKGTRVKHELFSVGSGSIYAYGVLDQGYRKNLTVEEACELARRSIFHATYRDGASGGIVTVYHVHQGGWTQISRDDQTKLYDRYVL

Homo sapiens = species on record: Homo sapiens; assay: To identify inhibition of the IFN signalling (Jak-Stat) pathway via expression of an eGFP reporter gene under the control of an IFN-stimulated response element (ISRE) containing MxA promoter.; format: functional; conditions: 30 µM
[7] = molecular target: T4, Tyrosyl-tRNA synthetase, putative (Trypanosoma cruzi (strain CL Brener)) (UniProt Q4DSP6); assay: Trypanosoma cruzi tyrosyl tRNA synthetase (TcYRS) _High Tyrosine SOP; format: functional; conditions: 30 µM; also: in the data most compounds retested in dose-response had high values
T4 sequence (whole entry): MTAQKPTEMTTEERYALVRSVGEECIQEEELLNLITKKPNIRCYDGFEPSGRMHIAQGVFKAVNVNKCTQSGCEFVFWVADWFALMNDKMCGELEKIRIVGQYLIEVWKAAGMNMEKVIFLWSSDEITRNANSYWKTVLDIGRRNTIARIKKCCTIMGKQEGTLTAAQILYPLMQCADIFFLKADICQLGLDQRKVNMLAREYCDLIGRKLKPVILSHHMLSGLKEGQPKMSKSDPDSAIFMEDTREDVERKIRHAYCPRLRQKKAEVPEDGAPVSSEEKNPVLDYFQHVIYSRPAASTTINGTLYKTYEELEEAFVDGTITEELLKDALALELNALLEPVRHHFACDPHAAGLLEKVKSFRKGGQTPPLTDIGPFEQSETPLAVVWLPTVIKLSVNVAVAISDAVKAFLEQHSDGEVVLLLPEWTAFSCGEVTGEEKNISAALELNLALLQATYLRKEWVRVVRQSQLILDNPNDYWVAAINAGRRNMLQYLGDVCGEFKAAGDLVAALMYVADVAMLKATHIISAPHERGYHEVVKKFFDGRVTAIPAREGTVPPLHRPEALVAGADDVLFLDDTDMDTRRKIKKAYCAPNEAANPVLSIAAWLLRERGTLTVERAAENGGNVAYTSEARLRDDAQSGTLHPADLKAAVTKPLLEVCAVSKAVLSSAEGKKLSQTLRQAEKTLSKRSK

[8] = molecular target: T4, Tyrosyl-tRNA synthetase, putative (Trypanosoma cruzi (strain CL Brener)); assay: Trypanosoma cruzi tyrosyl tRNA synthetase (TcYRS) SOP; format: functional; conditions: 30 µM
[9] = molecular target: Chromo domain-containing protein 1 (Saccharomyces cerevisiae (strain ATCC 204508 / S288c) (Baker's yeast)) (UniProt P32657); assay: ScCHD-1 Enzyme Inhibition Assay; format: functional; conditions: 30 µM; also: in the data most compounds retested in dose-response had high values
Sequence of Chromo domain-containing protein 1 (Saccharomyces cerevisiae (strain ATCC 204508 / S288c) (Baker's yeast)) (P32657 whole entry, the tested form may be a part): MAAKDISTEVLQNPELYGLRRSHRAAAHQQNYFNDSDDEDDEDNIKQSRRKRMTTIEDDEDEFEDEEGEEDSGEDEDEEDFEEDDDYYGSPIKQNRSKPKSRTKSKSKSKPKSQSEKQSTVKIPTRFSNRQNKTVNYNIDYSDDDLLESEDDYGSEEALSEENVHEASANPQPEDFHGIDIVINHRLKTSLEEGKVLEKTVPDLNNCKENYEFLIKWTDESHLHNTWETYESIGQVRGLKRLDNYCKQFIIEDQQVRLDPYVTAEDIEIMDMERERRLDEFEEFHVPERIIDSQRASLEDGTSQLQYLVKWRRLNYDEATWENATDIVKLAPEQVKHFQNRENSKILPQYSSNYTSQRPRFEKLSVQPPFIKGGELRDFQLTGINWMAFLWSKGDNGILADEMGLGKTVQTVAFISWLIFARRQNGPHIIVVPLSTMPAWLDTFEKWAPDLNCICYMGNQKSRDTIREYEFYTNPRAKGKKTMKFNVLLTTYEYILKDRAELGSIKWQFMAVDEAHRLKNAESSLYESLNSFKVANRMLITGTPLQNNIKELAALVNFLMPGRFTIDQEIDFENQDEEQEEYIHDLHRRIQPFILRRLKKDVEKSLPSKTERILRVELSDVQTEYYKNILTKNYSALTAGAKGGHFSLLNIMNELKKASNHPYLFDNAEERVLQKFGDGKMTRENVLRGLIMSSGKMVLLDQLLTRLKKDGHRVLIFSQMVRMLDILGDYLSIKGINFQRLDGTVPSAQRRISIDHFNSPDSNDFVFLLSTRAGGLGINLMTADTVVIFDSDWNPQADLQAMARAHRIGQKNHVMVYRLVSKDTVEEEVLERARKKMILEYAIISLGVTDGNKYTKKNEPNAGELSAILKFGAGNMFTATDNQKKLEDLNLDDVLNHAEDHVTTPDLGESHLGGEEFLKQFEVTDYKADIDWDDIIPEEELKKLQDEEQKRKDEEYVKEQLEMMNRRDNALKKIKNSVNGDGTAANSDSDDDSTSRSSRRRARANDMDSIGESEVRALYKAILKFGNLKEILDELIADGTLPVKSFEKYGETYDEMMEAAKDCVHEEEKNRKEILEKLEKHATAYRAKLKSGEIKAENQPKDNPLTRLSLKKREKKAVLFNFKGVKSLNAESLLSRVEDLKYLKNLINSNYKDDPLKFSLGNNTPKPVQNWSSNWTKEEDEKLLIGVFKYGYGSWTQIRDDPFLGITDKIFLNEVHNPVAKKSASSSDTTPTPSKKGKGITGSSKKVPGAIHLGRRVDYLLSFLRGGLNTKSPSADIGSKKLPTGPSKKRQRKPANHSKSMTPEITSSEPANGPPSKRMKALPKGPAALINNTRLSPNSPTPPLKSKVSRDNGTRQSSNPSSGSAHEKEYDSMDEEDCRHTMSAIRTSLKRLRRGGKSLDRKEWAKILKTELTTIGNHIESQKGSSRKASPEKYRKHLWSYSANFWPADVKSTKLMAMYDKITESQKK

Row | SMILES | Percent Effect [1] [%] | Percent Effect [2] [%] | Percent Effect [3] [%] | Percent Effect [4] [%] | Percent Effect (Trypanosoma cruzi) [%] | Percent Effect [5] [%] | Percent Effect [6] [%] | Percent Effect (Homo sapiens) [%] | Percent Effect [7] [%] | Percent Effect [8] [%] | Percent Effect [9] [%]
1 | Cc1noc2nc(C3CCN(Cc4cccnc4)CC3)cc(C(F)F)c12 | -3.07 | 1.35 | 4.19 | 1.16 | -6.32 | -1.16 | 2.03 | 25.1 | 2.15 | 3.9 | 1.36
2 | O=C(NC[C@]12COC[C@H]1CN(Cc1nccs1)C2)N1CCCC1 | -2.52 | 9.33 | 4.41 | 2.77 | -4.52 | -7.92 | 13.5 | -4.41 | 2.12 | 5.13 | -5.18
3 | O=C(NCc1cnc2n1CCN(c1ncc(F)cn1)CC2)C1CCC1 | -3.67 | 0 | 0.174 | 23.6 | 2.83 | 1.24 | -0.772 | -4.55 | 4.3 | 3.7 | 0.0919
4 | Cn1cnc(S(=O)(=O)NCCCN2CCOCC2)c1Cl | -3.33 | 2.7 | -5.32 | -2.1 | -10.5 | 26.1 | 7.21 | 16.1 | 4.43 | 3.7 | -8.3
5 | CCS(=O)(=O)N(C)c1ccc(C(=O)N2CCCC(C)C2)cc1 (stereo unspecified) | -2.45 | 4.17 | -4.69 | 15.7 | 3.4 | 0.883 | 0.351 | 4.06 | -1.05 | 5.13 | -1.93
6 | O=C(NCCc1ccccc1)C1CCC(Cn2cnnn2)CC1 (stereo unspecified) | -0.876 | -4 | 1.1 | 6.93 | -1.77 | -4.4 | 3.88 | -9.79 | 2.12 | 5.13 | 2.05
7 | CN(C)CC1CN(Cc2cccc(C(=O)N(C)C)c2)CCO1 (stereo unspecified) | -4.12 | 20.8 | -4.76 | -4.42 | -0.562 | 3.56 | 14.7 | 20.8 | 10.7 | 14.6 | -5.94
8 | Cc1nc(NC2CCCC2)cc(C2CCN2C(=O)c2cccnc2)n1 (stereo unspecified) | -4.83 | 23 | 7.33 | 1.33 | 4.54 | -3.48 | 10.8 | 12.2 | 6.45 | 14.3 | -16
9 | Cc1nc(Nc2nnc(C)s2)cc(C2CCCN2C)n1 (stereo unspecified) | -1.27 | 16 | 3.75 | -11.6 | -2.95 | -4.43 | 15.1 | 29.1 | 2.13 | 3.85 | -6.23
10 | CC(O)CN1CCN(C(=O)c2ccc(Cn3cccn3)cc2)CC1 (stereo unspecified) | -4.02 | 18.9 | -8.57 | 7.3 | 7.08 | -9.22 | 6.67 | 3.34 | 7.39 | 25.9 | -12.3
11 | CS(=O)(=O)N1CCC2(CN(C(=O)c3cccnc3)C2)C1 | -2.76 | 5.48 | -1.91 | 3.06 | -2.18 | -2.79 | 14.3 | 23.4 | 4.17 | 6.17 | -1.65
12 | O=C(c1ccccn1)N1CCc2c(nc(N3CCCC3)[nH]c2=O)C1 | -7.12 | 12.2 | 0.895 | 26.1 | 0.198 | -3.48 | 7.64 | 10.1 | 3.23 | 11.7 | -17.3
13 | Cc1ccc2cnn(CCC(=O)Nc3c(C)nn(C)c3C)c2c1 | -3.51 | 5.2 | 2.92 | 2.18 | -4.03 | -4.14 | 5.16 | -0.975 | 2.15 | 8.64 | -0.912
14 | O=C(CCCc1cn[nH]c1)N1CCOCC(O)C1 (stereo unspecified) | -5.63 | 0 | -4.88 | -7.04 | 0 | -0.455 | 5.86 | -11.9 | 5.38 | 10 | -3.63
15 | CC(C)c1nnc2n1CCN(C(=O)c1ccc(CN(C)C)cc1)C2 | -3.27 | -2.6 | -13.6 | -5.41 | -2.84 | 1.47 | 12.5 | 22.6 | 0.952 | -2.35 | -18.4
16 | CCc1nccn1C1CCCN(C(=O)c2ccc3c(c2)OCO3)C1 (stereo unspecified) | -3.94 | -2.6 | 8.35 | -3.25 | -3.93 | -3.2 | 1.01 | 25.9 | -1.94 | -4.88 | -7.3
17 | Cn1nccc1CNC(=O)Nc1cc(C(F)(F)F)c[nH]c1=O | -2.37 | 7.89 | -1.77 | 11.9 | 2.44 | 8.43 | 4.51 | 0.842 | 6.37 | 12.2 | -9.48
18 | Cc1ccc(CN(Cc2c[nH]cn2)C2CC(C)(C)NC(C)(C)C2)o1 | -2.16 | 4.05 | 13.8 | 0.615 | -9.49 | -1.62 | 10.4 | 12.1 | 4.3 | 3.9 | -10.2
19 | CC(C)c1nc(N2CC(N3CCCCC3C)C2)c2cnn(C)c2n1 (stereo unspecified) | -7.05 | -2.74 | -1.43 | -2.38 | -7.14 | -2 | 4.54 | 4.43 | -3.12 | 8.64 | -2.78
20 | Cc1nc(C(=O)N2CCCC(n3cncn3)C2)cs1 (stereo unspecified) | -1.23 | -1.27 | 3.74 | 3.18 | -0.718 | 2.8 | 4.63 | -1.7 | -38.5 | 5.06 | 0.874
21 | Cc1nc(Nc2ncccn2)cc(C2CCCN2C2CCOCC2)n1 (stereo unspecified) | -5.08 | 6.76 | 3.91 | 3.68 | 0.593 | -3.48 | -1.72 | 13.7 | 9.68 | 11.7 | -3.64
